Pf growth 96h: P. falciparum growth inhibition at 96 hours. P. falciparum luciferase reporter growth, 96 h. Potency, µM (series often up to 28.7 µM), inactives show top-dose activity change, negative = inhibition, hits mostly inhibitors. 320,000 tested, 6.9% active
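96 h incubation, 37 C, 5% CO2, of luciferase-reporter P. falciparum-infected RBCs (2% hematocrit, 0.05% parasitemia final) with test compounds; endpoint luminescence.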
HCV inhibitor: blocks hepatitis C virus | Huh7.5.1 HCVcc-Cre infection, luciferase reporter, 44 h | Potency, µM (doses to about 41.8 µM), inactives show at the highest dose activity change, negative = inhibition, most hits filed as inhibitors | 340,000 tested, 3.4% active | AID 651820
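After 44 h co-culture of compound, cells and HCVcc-Cre (~0.5 moi), substrate is added for 15 min at room temperature and luciferase measured over 15 sec. Cells were seeded at 1,000/well and pre-cultured 4 h.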
AMA1 RON2 block: inhibitors of Plasmodium falciparum AMA1-RON2 interaction | AlphaScreen AMA1-biotinylated RON2 peptide binding | Potency, µM (titrated, usually from 58.2 µM), inactives show at the top dose activity change, negative = inhibition, usual class: inhibitors | 360,000 tested, 0.2% active | AID 720542;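 further: 0% = vehicle wells and -100% = peptide control; nearly all actives have a fitted effect of over 45% in size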
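AMA1 (3D7) with his tag at 25 nM final met compounds first, then biotinylated RON2 peptide at 25 nM; detection used donor plus acceptor beads, 10 µg/mL apiece, read by AlphaScreen after 30 min at room temperature.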
AmpC inh no detg: blocks E. coli AmpC beta-lactamase in detergent-free assay. P00811. 330,000 tested, 0.52% active. Potency, µM (series often up to 57.1 µM), for the others: at the highest dose activity change, negative = inhibition, actives largely listed as inhibitors. AmpC nitrocefin hydrolysis, absorbance 480 nm, 0.0001% Triton;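 further: plate controls were no compound for no effect and no enzyme for full effect; nearly all actives have a fitted effect of over 20% in size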
Target sequence (P00811 whole entry, looked up): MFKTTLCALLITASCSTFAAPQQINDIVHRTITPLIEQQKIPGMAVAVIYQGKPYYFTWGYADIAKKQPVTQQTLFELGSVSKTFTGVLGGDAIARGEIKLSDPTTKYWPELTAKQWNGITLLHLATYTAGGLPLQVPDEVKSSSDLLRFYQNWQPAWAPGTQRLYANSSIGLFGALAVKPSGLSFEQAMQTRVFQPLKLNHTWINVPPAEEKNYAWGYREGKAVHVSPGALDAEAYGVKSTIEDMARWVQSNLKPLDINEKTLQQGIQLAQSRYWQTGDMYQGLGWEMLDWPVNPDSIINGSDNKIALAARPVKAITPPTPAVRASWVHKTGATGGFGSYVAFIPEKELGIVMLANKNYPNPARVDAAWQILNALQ
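20 mM phosphate pH 7.0 + 0.01% (detergent screen) or 0.0001% Triton X-100; 5.3 nM AmpC reagent; cpd preinc 15 min RT; nitrocefin (800 uM stock) to start; A480 q20 s × 4 min; Activity was normalised to no-enzyme and no-compound control wells.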
AmpC inh detg: inhibitors of E. coli AmpC beta-lactamase with detergent; P00811; Potency, µM (highest dose often 114 µM), for inactives: at the top dose activity change, negative = inhibition, actives largely listed as inhibitors; 370,000 tested, 0.041% active; AmpC hydrolysis of nitrocefin, absorbance 480 nm, 0.01% Triton;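 further: 0% = no-compound wells and -100% = no-enzyme wells; nearly all actives have a fitted effect of over 25% in size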
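20 mM phosphate pH 7.0 + 0.01% (detergent screen) or 0.0001% Triton X-100; 5.3 nM AmpC reagent; cpd preinc 15 min RT; nitrocefin (800 uM stock) to start; A480 q20 s × 4 min; Activity was normalised to no-enzyme and no-compound control wells.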
Pf growth 48h: P. falciparum growth inhibition at 48 hours (one generation); P. falciparum luciferase growth in erythrocytes, 48 h; Potency, µM (titrated, usually from 28.7 µM), without a hit: top-dose activity change, negative = inhibition, actives largely listed as inhibitors; 310,000 tested, 5.9% active
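Erythrocytes infected with P. falciparum carrying an integrated firefly luciferase reporter (2% hematocrit, 0.1% parasitemia final) were exposed to compounds in RPMI 1640 with 0.5% Albumax at 37 C, 5% CO2. Growth inhibition was scored as reduced luminescence.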
The depositor's hits bear a star; ? = inconclusive; . = not tested or not shown. Hits are enriched below; roughly 11% of the tested compounds scored in any of these assays. The call rests on the fitted dose curve; in most records, active means well fitted curve in the direction sought with a large enough effect; inconclusive means small, poorly fitted or top-dose-only effect, or another doubt; inactive means no such curve, though single readings can be large; an effect the other way counts as inactive or inconclusive. Unless noted, on the % scale 0 is the no-effect control and ±100 the full control effect; potency means the concentration at half of the fitted maximal effect.

SMILES	Pf growth 96h	HCV inhibitor	AMA1 RON2 block	AmpC inh no detg	AmpC inh detg	Pf growth 48h
CCN1CCN(c2ccc(S(=O)(=O)N3CCCCC3)cc2NC(=O)C(C)Oc2ccc(F)cc2)CC1 (centres undefined)	-24%	?	-6%	237%	-3%	8.3µM*
O=C(N/N=C/c1ccc([N+](=O)[O-])o1)c1cn2ccc3ccccc3c2n1	?	-16%	10%	-20%	8%	1.3µM*
CCOC(=O)[C@@H]1[C@H]2COc3ccccc3[C@@H]2N2C(=O)N(c3cccc(Cl)c3)C(=O)[C@@]12C	10µM*	-10%	-2%	24%	-3%	-71%
COc1ccc(CN2CCN(CCCc3ccccc3)C(CCO)C2)c(OC)c1 (centres undefined)	?	-28%	20%	-2%	-9%	-25%
Cc1ccc(C(C)C)c(OCC(=O)Nc2sc3c(c2C#N)CC(C)(C)NC3(C)C)c1	?	?	4%	-4%	2%	?
O=[N+]([O-])c1ccc(Sc2nc3ccccc3o2)c([N+](=O)[O-])c1	?	.	27µM*	-24%	?	.
COc1ccc2[nH]c(=O)c(CN(c3ccc(C)c(C)c3)S(C)(=O)=O)cc2c1	6.6µM*	-8%	-3%	-17%	-1%	-21%
O=C(Nc1cccc(C(=O)OCc2cc(=O)n3nc(C4CC4)sc3n2)c1)c1cccc(F)c1	.	.	.	.	0%	.
CC12CCC(C(=O)NC(c3ccccc3)c3ccccc3)(OC1=O)C2(C)C (centres undefined)	13µM*	13%	4%	60%	?	.
Cc1ccc(-c2nc(C#N)c(NCC3CCCO3)o2)cc1 (centres undefined)	53%	-10%	1%	10%	-4%	50%
CC(C)CC(c1nnnn1Cc1ccc(F)cc1)N1CCC(C(N)=O)CC1 (centres undefined)	0%	3%	8%	48%	1%	-22%
COc1ccc(Cl)cc1S(=O)(=O)NC(C)C(=O)NCCCn1ccnc1 (centres undefined)	13µM*	12%	-5%	-4%	?	3%
Cc1ccccc1C(=O)NCCn1cc(SCC(=O)NCC2CCCO2)c2ccccc21 (centres undefined)	6%	?	-4%	36%	-8%	?
COc1ccc(NC(=O)CSc2nnc(NC(=O)Nc3ccccc3)s2)c(OC)c1	.	.	.	.	4%	.
COc1ccc2sc(-c3ccccc3OC)c(-c3ccc(O)cc3)c2c1	2.3µM*	?	-11%	-28%	3%	?
COCc1c(C(=O)NCC2COc3ccccc3O2)oc2ccccc12 (centres undefined)	?	6%	-6%	-6%	-2%	12µM*
Cc1noc(C)c1COc1ccccc1C(=O)N(C)Cc1ccc(F)cc1	51%	18%	-5%	24%	-11%	-16%
Cc1ccc(Cl)cc1N1CCN(CCNC(=O)Nc2ccccc2Cl)CC1	.	.	.	.	15%	.
O=C(Nc1ccc(S(=O)(=O)N2CCOCC2)cc1)c1cccnc1	61%	19%	-20%	-16%	3%	?
Cc1[nH]n(-c2cccc(Cl)c2)c(=O)c1-c1ccccc1	5.9µM*	24%	-6%	-29%	-1%	.
O=C(N/N=C/c1ccc([N+](=O)[O-])o1)C1CC1	4.1µM*	?	-6%	-47%	-4%	0%
COc1cc2c(cc1OC)C(COc1ccc3c(C)cc(=O)oc3c1)N(C(=O)c1ccccc1C)CC2 (centres undefined)	.	.	.	.	-7%	.
COC(=O)C1=C(C)N(Cc2ccccc2)C(=NCC2CC2)N[C@H]1c1ccc(Br)cc1	?	.	.	51%	?	?
CCC(Cc1ccccc1)NC(=O)C1CCN(c2nn3c(=O)cc(C)nc3s2)CC1 (centres undefined)	10µM*	10%	21%	40%	-15%	-25%
O=C1CCc2cc(S(=O)(=O)N3CCC(C(=O)NCCC4=CCCCC4)CC3)ccc2N1	0.83µM*	-8%	0%	-13%	?	.
SMILES	Pf growth 96h	HCV inhibitor	AMA1 RON2 block	AmpC inh no detg	AmpC inh detg	Pf growth 48h
CCOC(=O)c1[nH]c2ccccc2c1NC(=O)c1ccc(OCC)cc1	.	.	.	.	9%	.
COc1ccccc1NS(=O)(=O)c1cc(NC(=O)C2CCCC2)ccc1N1CCOCC1	-49%	?	-4%	-16%	-7%	?
CN(CC(=O)Nc1ccc2c(c1)OCCO2)S(=O)(=O)c1ccc(Br)s1	13µM*	0%	-3%	-20%	2%	.
Cn1c2c(c(=O)n(C)c1=O)C(c1cc3c(cc1Br)OCO3)CC(=O)N2 (centres undefined)	9.3µM*	14%	0%	-11%	?	21%
CS(=O)(=O)Cc1cc(Sc2ccccc2)nc(-c2ccncc2)n1	-27%	3.2µM*	-3%	80%	-1%	-24%
COc1ccc(O)c(CN2CCN(CCc3ccccc3)C(CCO)C2)c1 (centres undefined)	?	-39%	?	49%	6%	0%
O=C(O)C1=CC(=C(c2ccc(O)c(C(=O)O)c2)c2ccc(O)c(C(=O)O)c2)C=CC1=O	93%	8%	.	8.9µM*	8.9µM*	-30%
Cc1cccn2c(=O)c(C(=O)N3CCN(c4ccccc4)CC3)cnc12	.	.	.	.	6%	.
COc1cc(OC)c(OC)cc1CN1CCN(Cc2ccc(C(F)(F)F)cc2)CC1	20%	11µM*	?	80%	3%	?
CCOc1ccccc1NC(=O)c1ccc(NC(=O)C2CCCO2)cc1 (centres undefined)	-5%	11µM*	4%	-10%	?	-13%
Cc1ccccc1N(C(=O)c1snc(C(N)=O)c1N)C(C(=O)NC1CCCCC1)c1ccc(O)cc1 (centres undefined)	?	10µM*	-1%	-18%	-7%	?
Cc1ccc(NC(=O)C2CCCN2S(=O)(=O)c2ccc3c(c2)CCCC(=O)N3)cc1C (centres undefined)	.	.	.	.	1%	.
Cc1ccc(S(=O)(=O)N2CCN(Cc3cc(C(C)C)ccc3O)CC2)cc1	10µM*	-10%	-21%	-12%	-5%	10µM*
O=C(N1CCOCC1)C(F)(F)C(F)(F)C(F)(F)C(F)(F)C(=O)N1CCOCC1	12µM*	15%	-3%	-6%	-12%	16%
O=C(COc1ccc(S(=O)(=O)N2CCCCC2)cc1)NC1CCCCC1	?	-17%	2%	27%	-1%	8.3µM*
Cc1ccc(-n2ncc3c2CC(C)(C)CC3NC(=O)CCc2ccc(=O)[nH]n2)cc1 (centres undefined)	13µM*	8%	10%	22%	-9%	5%
COc1ccc(NC(=O)Cn2ccn(-c3ccccc3)c(=O)c2=O)cc1	.	.	.	.	16%	.
